Compounds with a hit are over-represented: about 0.75% of the library has one in this group of screens.
Mtb hypoxia inh = PubChem AID 1159583. fluorescence inhibition, % (test concentration not listed). actives 0.1% (n = 300,000). M. tuberculosis hypoxia-regulated fluorescent reporter, fluorescence; in the data active means fluorescence inhibition mostly above about 23%, no sharp cut-off; inactive means mostly below about 17%
TcdB inh = TcdB glycohydrolase inhibitors, primary screen, biochemical, single point, plate reader | Toxin B (Clostridioides difficile), P18177 | actives 0.24% (n = 350,000) | TcdB glycohydrolase enzymatic assay | inhibition, % at 9.99 µM; in the data active means inhibition above about 10%
Target sequence (P18177 whole entry, looked up): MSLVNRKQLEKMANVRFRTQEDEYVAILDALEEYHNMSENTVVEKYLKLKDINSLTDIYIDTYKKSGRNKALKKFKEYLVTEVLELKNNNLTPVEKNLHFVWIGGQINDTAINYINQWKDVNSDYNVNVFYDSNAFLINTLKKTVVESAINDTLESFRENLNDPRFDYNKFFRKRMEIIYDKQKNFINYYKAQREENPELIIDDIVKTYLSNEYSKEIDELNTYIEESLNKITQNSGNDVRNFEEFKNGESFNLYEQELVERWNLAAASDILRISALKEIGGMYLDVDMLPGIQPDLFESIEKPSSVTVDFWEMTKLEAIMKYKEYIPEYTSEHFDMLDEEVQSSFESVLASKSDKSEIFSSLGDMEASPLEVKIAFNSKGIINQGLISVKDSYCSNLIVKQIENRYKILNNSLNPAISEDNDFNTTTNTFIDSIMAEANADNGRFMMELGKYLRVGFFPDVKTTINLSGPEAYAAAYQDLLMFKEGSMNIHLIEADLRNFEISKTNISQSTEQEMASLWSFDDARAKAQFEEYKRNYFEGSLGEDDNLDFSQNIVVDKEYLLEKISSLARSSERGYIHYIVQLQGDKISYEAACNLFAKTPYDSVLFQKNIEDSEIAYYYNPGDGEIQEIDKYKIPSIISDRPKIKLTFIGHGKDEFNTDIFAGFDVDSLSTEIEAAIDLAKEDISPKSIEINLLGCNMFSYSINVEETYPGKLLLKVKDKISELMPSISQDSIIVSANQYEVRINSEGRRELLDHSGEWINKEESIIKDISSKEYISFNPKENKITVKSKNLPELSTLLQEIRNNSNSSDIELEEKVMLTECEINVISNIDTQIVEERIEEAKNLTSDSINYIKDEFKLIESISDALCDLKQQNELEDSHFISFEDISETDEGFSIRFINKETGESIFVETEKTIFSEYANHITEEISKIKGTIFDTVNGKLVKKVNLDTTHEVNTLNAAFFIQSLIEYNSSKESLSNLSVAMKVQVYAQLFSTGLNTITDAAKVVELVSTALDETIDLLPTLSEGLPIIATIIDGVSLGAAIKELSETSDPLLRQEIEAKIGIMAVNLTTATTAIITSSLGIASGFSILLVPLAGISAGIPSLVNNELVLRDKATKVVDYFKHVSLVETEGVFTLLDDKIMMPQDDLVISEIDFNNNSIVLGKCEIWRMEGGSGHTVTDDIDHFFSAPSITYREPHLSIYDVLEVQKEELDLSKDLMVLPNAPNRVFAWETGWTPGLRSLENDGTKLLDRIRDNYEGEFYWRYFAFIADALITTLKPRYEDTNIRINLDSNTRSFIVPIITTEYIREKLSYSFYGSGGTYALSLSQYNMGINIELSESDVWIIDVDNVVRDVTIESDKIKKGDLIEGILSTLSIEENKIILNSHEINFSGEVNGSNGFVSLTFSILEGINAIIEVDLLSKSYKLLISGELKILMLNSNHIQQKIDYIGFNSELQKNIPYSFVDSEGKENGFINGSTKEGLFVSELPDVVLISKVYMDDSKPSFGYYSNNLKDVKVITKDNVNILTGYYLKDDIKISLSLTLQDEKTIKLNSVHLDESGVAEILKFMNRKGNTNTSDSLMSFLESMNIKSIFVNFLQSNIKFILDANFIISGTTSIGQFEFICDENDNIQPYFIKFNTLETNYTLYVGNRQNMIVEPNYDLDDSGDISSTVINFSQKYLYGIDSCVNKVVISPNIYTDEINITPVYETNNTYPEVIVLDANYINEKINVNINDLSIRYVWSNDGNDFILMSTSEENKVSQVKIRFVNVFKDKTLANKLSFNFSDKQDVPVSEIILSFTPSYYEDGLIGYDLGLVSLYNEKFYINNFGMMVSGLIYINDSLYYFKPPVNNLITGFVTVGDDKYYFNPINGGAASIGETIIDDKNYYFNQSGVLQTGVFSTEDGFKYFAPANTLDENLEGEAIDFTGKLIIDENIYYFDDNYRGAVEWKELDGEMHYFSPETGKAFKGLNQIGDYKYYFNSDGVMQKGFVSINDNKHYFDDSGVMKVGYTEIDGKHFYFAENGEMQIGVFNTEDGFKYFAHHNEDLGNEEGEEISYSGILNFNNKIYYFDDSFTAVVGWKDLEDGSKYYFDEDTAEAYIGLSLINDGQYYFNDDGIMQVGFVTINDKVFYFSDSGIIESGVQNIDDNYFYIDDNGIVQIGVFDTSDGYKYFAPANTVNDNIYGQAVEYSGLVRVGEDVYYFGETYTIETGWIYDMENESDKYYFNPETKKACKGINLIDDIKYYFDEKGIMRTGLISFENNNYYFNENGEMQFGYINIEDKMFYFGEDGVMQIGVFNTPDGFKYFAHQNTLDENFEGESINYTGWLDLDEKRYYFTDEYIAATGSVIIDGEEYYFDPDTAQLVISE
Yp Topo-I inh = Yersinia pestis topoisomerase I inhibitors, primary screen, biochemical, cleavage product accumulation, plate reader, single point; Y. pestis Topo-I cleavage product accumulation; AID 504884, 2011; DNA topoisomerase I (Yersinia pestis CO92); actives 0.064% (n = 360,000); activity, % at 10 µM; in the data active means activity above about 50%, passing the limit was not always enough
Sa ugtP lethal = growth inhibition of ugtP-null S. aureus, primary screen, RN4220 ugtP deletion, OD600 | growth inhibition, % (test concentration not listed) | 16 h | actives 0.54% (n = 330,000) | AID 1259309, 2017; in the data active means growth inhibition above about 68%
BioA inh = M. tuberculosis BioA enzyme inhibitors, primary screen, biochemical, plate reader, single point, HTS. inhibition, % at 9.99 µM. 7,8-diaminopelargonic acid synthase BioA (Mycobacterium tuberculosis). actives 0.096% (n = 360,000). purified M. tuberculosis BioA enzyme; in the data active means inhibition above about 40%
Sa RN4220 lethal = growth inhibition of S. aureus RN4220, primary screen, OD600. 16 h. inhibition, % (concentration not given with the values). actives 0.33% (n = 330,000). AID 1259311, 2017; in the data active means inhibition above about 85%
A number is an active result.

Brc1ccc(OCc2nnc3n2CCC3)cc1 was read as Mtb hypoxia inh 36, TcdB inh inactive, Yp Topo-I inh inactive, Sa ugtP lethal inactive and Sa RN4220 lethal inactive.
Screening CCN1/C(=C/c2ccc3cc(C)ccc3[n+]2C)Sc2ccc3sccc3c21 returned TcdB inh inactive, Yp Topo-I inh inactive, Sa ugtP lethal 100, BioA inh inactive and Sa RN4220 lethal 99.
`CCn1c2c(c(=N)c3c1CCC3)CCCC2` gave Mtb hypoxia inh inactive, TcdB inh inactive, Yp Topo-I inh inactive, Sa ugtP lethal inactive, BioA inh inactive and Sa RN4220 lethal inactive.
Screening O=C(Nc1cc(-c2ccccc2)[nH]n1)c1ccccc1F returned Mtb hypoxia inh inactive, TcdB inh inactive, Yp Topo-I inh inactive, Sa ugtP lethal inactive, BioA inh inactive and Sa RN4220 lethal inactive.
Screening Cc1nc(SCC(N)=O)c(C#N)c(C)c1C returned Mtb hypoxia inh inactive, TcdB inh inactive, Yp Topo-I inh inactive, Sa ugtP lethal inactive, BioA inh inactive and Sa RN4220 lethal inactive.
`COc1cccc(C(=O)CC(=O)C(=O)Nc2ccc(C)cc2Cl)c1` gave Mtb hypoxia inh inactive, TcdB inh inactive, Yp Topo-I inh inactive, Sa ugtP lethal 86.9, BioA inh inactive and Sa RN4220 lethal inactive.
`CNC(C(=O)c1ccccc1)C(OC)c1cccc([N+](=O)[O-])c1` (centres undefined) gave Mtb hypoxia inh inactive, TcdB inh 20.9, Yp Topo-I inh inactive, Sa ugtP lethal inactive and Sa RN4220 lethal inactive.
Screening COc1ccc(C(=O)CC(=O)C(=O)Nc2ccc(C)cc2Cl)cc1 returned Mtb hypoxia inh inactive, TcdB inh inactive, Yp Topo-I inh inactive, Sa ugtP lethal inactive, BioA inh inactive and Sa RN4220 lethal inactive.
COC(=O)c1ccc(-c2ccco2)n1Cc1cccc(C)c1 was read as Mtb hypoxia inh inactive, Yp Topo-I inh inactive, Sa ugtP lethal 94, BioA inh inactive and Sa RN4220 lethal inactive.
For FC(F)(F)c1cccc(NC(=S)Nc2ccc(Cl)cc2Cl)c1 the results were Mtb hypoxia inh inactive, Yp Topo-I inh inactive, Sa ugtP lethal 84, BioA inh inactive and Sa RN4220 lethal 98.
For FC(F)C(F)(F)c1cc(-c2ccc(Cl)cc2)n[nH]1 the results were Mtb hypoxia inh inactive, TcdB inh inactive, Yp Topo-I inh inactive, Sa ugtP lethal inactive, BioA inh inactive and Sa RN4220 lethal inactive.
CCn1c(=O)c(C(=O)NNC(=O)c2cccc(Cl)c2)c(O)c2ccccc21 was read as Mtb hypoxia inh inactive, TcdB inh inactive, Yp Topo-I inh inactive, Sa ugtP lethal 100, BioA inh inactive and Sa RN4220 lethal 100.
Screening COc1ccccc1CNC(=O)CCCn1nc(C)n2ccnc2c1=O returned Mtb hypoxia inh inactive, TcdB inh inactive, Yp Topo-I inh inactive, Sa ugtP lethal inactive, BioA inh inactive and Sa RN4220 lethal inactive.
Screening CCCCn1c(N)c(N(CC)C(=O)c2ccncc2)c(=O)[nH]c1=O returned Mtb hypoxia inh inactive, TcdB inh inactive, Yp Topo-I inh inactive, Sa ugtP lethal inactive, BioA inh inactive and Sa RN4220 lethal inactive.
`CCN(C(=O)COC(=O)c1cccnc1SC)C1CCCCC1` gave Mtb hypoxia inh inactive, TcdB inh 15, Yp Topo-I inh inactive, Sa ugtP lethal inactive, BioA inh inactive and Sa RN4220 lethal inactive.
CCC(C)C(C)=NNC(=O)c1cn(-c2ccccc2)nc1-c1ccccc1 (centres undefined) was read as Mtb hypoxia inh inactive, Sa ugtP lethal inactive and Sa RN4220 lethal inactive.
O=C(COC(=O)c1ccccn1)NCc1cccc(Cl)c1 was read as Mtb hypoxia inh inactive, TcdB inh inactive, Yp Topo-I inh inactive, Sa ugtP lethal inactive, BioA inh inactive and Sa RN4220 lethal inactive.
For N#CC(=C(O)CN1CCOCC1)c1nc2ccccc2s1 the results were Sa ugtP lethal inactive and Sa RN4220 lethal inactive.
`CC(C=NO)Cc1ccc2c(c1)OCO2` (centres undefined) gave Mtb hypoxia inh inactive, Sa ugtP lethal inactive and Sa RN4220 lethal inactive.
Screening COc1cccc(C(=O)C2CCCN(Cc3ccc(F)cc3)C2)c1 (centres undefined) returned Mtb hypoxia inh inactive, TcdB inh 13, Yp Topo-I inh inactive, Sa ugtP lethal inactive, BioA inh inactive and Sa RN4220 lethal inactive.
For COC(=O)C1=C(c2cc3ccccc3s2)CC2CCC1N2C (centres undefined) the results were Mtb hypoxia inh inactive, Sa ugtP lethal inactive and Sa RN4220 lethal inactive.
`CCCCSC(N)=NN=Cc1cc(C)ccc1O` gave Mtb hypoxia inh inactive, Sa ugtP lethal inactive and Sa RN4220 lethal inactive.
Screening CCN1C(=O)C2C(c3ccc(-c4ccc(Cl)c(Cl)c4)c(OC)c3)N3CCCC[C@@]3(C(=O)OC)C2C1=O (some centres undefined) returned Mtb hypoxia inh inactive, Sa ugtP lethal inactive and Sa RN4220 lethal inactive.
O=C1OCCN1/N=C/c1ccc([N+](=O)[O-])o1 was read as TcdB inh inactive, Yp Topo-I inh inactive and BioA inh inactive.
`O=C1CC(c2ccc(OCCCCCOc3ccc(C4CC(=O)NC4=O)cc3)cc2)C(=O)N1` (centres undefined) gave Mtb hypoxia inh inactive, TcdB inh inactive, Yp Topo-I inh inactive, Sa ugtP lethal inactive, BioA inh inactive and Sa RN4220 lethal inactive.
`CCC(=O)Nc1ccc2c(c1)C(=O)N(C)C[C@H](OC)[C@@H](C)CN(C(=O)NC(C)C)[C@H](C)CO2` gave TcdB inh inactive and BioA inh inactive.
`COc1ccc2sc(-c3ccccc3OC)c(C#Cc3cncn3C)c2c1` gave Mtb hypoxia inh inactive, TcdB inh inactive, Yp Topo-I inh inactive, Sa ugtP lethal inactive, BioA inh inactive and Sa RN4220 lethal inactive.
Screening COc1ccc(NC(=O)N(C)CC2Oc3c(NS(=O)(=O)c4cccs4)cccc3C(=O)N(C(C)CO)CC2C)cc1 (centres undefined) returned Mtb hypoxia inh inactive, Sa ugtP lethal inactive and Sa RN4220 lethal inactive.
For O=C(OCC#CCSc1nnc(-c2cccc3ccccc23)o1)c1cc2ccccc2o1 the results were Mtb hypoxia inh 48, TcdB inh inactive, Yp Topo-I inh inactive, Sa ugtP lethal inactive, BioA inh inactive and Sa RN4220 lethal inactive.
Oc1cccc(Nc2nc(O)c(/C=C3\C=Nc4ccccc43)s2)c1 was read as Mtb hypoxia inh inactive, TcdB inh inactive, Yp Topo-I inh inactive, Sa ugtP lethal inactive, BioA inh inactive and Sa RN4220 lethal inactive.
For O=C(Nc1cccc(-c2csc(Nc3ccc(Cl)cc3)n2)c1)c1cccc(C(F)(F)F)c1 the results were Mtb hypoxia inh inactive, TcdB inh inactive, Yp Topo-I inh inactive, Sa ugtP lethal inactive, BioA inh inactive and Sa RN4220 lethal 88.9.
For CCCc1cc(-c2n[nH]c(C(=O)OCC)c2-c2cscn2)c(O)cc1O the results were Mtb hypoxia inh inactive, TcdB inh 22, Yp Topo-I inh inactive, Sa ugtP lethal inactive, BioA inh inactive and Sa RN4220 lethal inactive.
